From the supplement of paper PMC3334620
In all, about 33,000 sequences were measured (“E-score (-0.5 to 0.5)”: median about -0.056, highest 2% from about 0.38 on). The sample as a whole holds a higher share of the highest values than the screen did.

target: Stb4 (UniProt P50104); assay: PBM E-score (8-mer binding enrichment) (E-score (-0.5 to 0.5)); higher = stronger / more preferred TF binding; settings: protein concentration: 200 nM; construct: GST-DNA-binding domain
In short: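 For each ungapped eight-base word taken together with its reverse complement, the Universal PBM Analysis Suite assigned an E-score. Binding data came from GST-tagged yeast transcription factors, applied at about 100-200 nM, on universal all-10-mer Agilent arrays made double-stranded by primer extension. Fluorescent anti-GST marked bound protein, and scans were normalised with masliner.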

Chain of UniProt P50104 (P50104 whole entry, the tested form may be a part): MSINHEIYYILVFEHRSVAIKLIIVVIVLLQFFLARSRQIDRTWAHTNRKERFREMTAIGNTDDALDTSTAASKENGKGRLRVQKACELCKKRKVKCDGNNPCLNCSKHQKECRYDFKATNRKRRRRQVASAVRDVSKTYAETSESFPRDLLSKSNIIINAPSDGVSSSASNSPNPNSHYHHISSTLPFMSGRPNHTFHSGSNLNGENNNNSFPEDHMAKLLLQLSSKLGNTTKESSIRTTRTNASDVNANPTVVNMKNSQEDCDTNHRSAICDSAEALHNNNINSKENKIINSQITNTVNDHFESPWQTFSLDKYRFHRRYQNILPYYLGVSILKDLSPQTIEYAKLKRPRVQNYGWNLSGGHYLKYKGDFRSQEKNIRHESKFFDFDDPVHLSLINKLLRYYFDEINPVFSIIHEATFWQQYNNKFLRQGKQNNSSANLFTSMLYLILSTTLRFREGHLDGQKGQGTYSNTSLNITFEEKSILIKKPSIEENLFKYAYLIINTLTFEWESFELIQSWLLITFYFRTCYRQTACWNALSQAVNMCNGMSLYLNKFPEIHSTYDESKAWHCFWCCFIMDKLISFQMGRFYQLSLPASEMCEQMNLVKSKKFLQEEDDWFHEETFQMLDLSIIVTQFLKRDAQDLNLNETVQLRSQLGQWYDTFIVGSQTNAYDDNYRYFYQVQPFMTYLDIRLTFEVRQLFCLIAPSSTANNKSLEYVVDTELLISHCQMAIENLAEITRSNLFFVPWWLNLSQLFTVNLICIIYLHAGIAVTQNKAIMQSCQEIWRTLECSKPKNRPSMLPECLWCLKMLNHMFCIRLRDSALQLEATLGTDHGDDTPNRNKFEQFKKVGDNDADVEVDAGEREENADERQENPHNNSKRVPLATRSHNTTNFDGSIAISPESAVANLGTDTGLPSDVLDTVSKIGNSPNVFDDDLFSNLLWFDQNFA

Point of comparison: CCTTGGAG, “PBM E-score” value -0.196. Against it:
- CAAATGCG — higher, -0.127
- ATACCGAT — higher, 0.285
- ATACCGAA — higher, 0.392
- CTACCGAA — higher, 0.365
- ATACCGAC — higher, 0.167
- TTACCGAA — higher, 0.424
- GTACCGAA — higher, 0.358
- CGGTCTGC — higher, -0.0321
- GCCACCGC — higher, -0.0977
- CTCAAGGC — higher, 0.065
- AGTGCGAC — higher, 0.0915
- CCGGTATA — higher, 0.214
- ACGAGAAG — lower, -0.264
- GCGAGAAC — higher, -0.021
- GCGAGAAA — higher, -0.00939
- CCGAGAAA — higher, 0.451
- ACGAGAAC — higher, -0.149
- CCGAGAAG — higher, 0.386
- CAGAGAAG — higher, -0.0211
- TCGAGAAA — higher, -0.141
- CCGAGAAC — higher, 0.414
- AGCATTGG — higher, -0.12
- CAGGGCAC — higher, -0.15
- AAGAGGTG — higher, -0.0351
- CCATTGAC — lower, -0.243
- GAATGCGA — higher, 0.0718
- CAGAGAAA — higher, -0.173
- AGGGCCGA — higher, 0.232
- AATGAGGC — lower, -0.312
- GTCCCGAA — higher, 0.406
- ACCCCGAC — higher, 0.248
- ATCCCGAG — higher, 0.439
- TCCCCGAA — higher, 0.37
- TTCCCGAA — higher, 0.46
- ATCCCGAC — higher, 0.387
- AGCCCGAG — higher, 0.231
- ATCCCGAT — higher, 0.342
- AGCCCGAC — higher, 0.0817
- GTCCCGAC — higher, 0.376
- TTCCCAAA — lower, -0.234
- GTCCCGCA — higher, 0.213
- AACAAGAG — higher, -0.186
- TTCCACAA — higher, 0.0123
- GAGTGATC — higher, -0.021
- CGTCTGAG — higher, -0.171
- TTGCACAA — lower, -0.231
- TAGCGACA — higher, -0.154
- AGATATGA — higher, -0.0877
- CGACATTA — higher, 0.187
- CATCACCC — higher, 0.123
- AGCCCGAA — higher, 0.264
- CTCCCGAG — higher, 0.445
- CGCCCGAA — higher, 0.293
- CTCCCGAC — higher, 0.33
- ATCCCGAA — higher, 0.432
- ATCCCAAA — higher, 0.0397
- CTCCCGAA — higher, 0.43
- CTCCCGGA — higher, 0.329
- CGCCCGAG — higher, 0.328
- AATCTACA — higher, -0.0631
- AATCTATC — higher, -0.0505
- CCAAGTCC — higher, -0.104
- GGTTTTAA — higher, 0.126
- GCCCATTA — higher, -0.168
- ACGTTTGC — higher, -0.11
- TCTAGTAA — higher, -0.126
- GTGTAAAA — higher, -0.0759
- CTCCGAGA — higher, 0.409
- ATGCGAGG — lower, -0.224
- GTCCGAGA — higher, 0.378
- ATGCGAGC — higher, -0.123
- ATGCGAGA — higher, -0.117
- ATCCGAGG — higher, 0.481
- ATCCGAGC — higher, 0.478
- CTTCGAGA — lower, -0.257
- ATACGAGC — higher, -0.141
- ATCCGCGA — higher, 0.247
- ATCCGAGA — higher, 0.471
- AACCGAGG — higher, 0.355
- AACGGGTC — higher, 0.156
- AACGATAT — higher, -0.0769
- CTTCTTGC — higher, -0.0322
- ACCCCGTC — higher, 0.167
- GAGATCTA — higher, -0.103
- ACTGAGTC — higher, -0.0516
- CTCTGCCC — lower, -0.215
- CCTTCTAA — lower, -0.338
- AATTGAAG — higher, -0.06
- CCGCGATC — higher, 0.142
- CTCCGTGC — higher, 0.217
- CTCCGCGC — higher, 0.168
- CTCCGAGC — higher, 0.428
- CTGCCAAC — higher, -0.1
- TCGGAACA — higher, 0.479
- ACGGAACC — higher, 0.328
- ACGGAACA — higher, 0.326
- CAGGAACG — higher, -0.144
- GCGGAACA — higher, 0.335
- CCGGAACA — higher, 0.431
- CCGGAACC — higher, 0.41
- GCGGAACC — higher, 0.284
- ACGGAACG — higher, 0.327
- CCGGAATA — higher, 0.347
- CCGGAACG — higher, 0.424
- CGGGAACA — higher, 0.374
- AGGCCTCG — higher, 0.221
- TCTTCCAA — higher, -0.0347
- CCTGGTCC — higher, -0.116
- CGGTAAAA — higher, 0.346
- ATCGGCAG — higher, 0.321
- CTCGGCAA — higher, 0.458
- CTCGGCAC — higher, 0.451
- GTCGGCAA — higher, 0.368
- CACGGCAG — higher, 0.137
- TTCGGCAA — higher, 0.454
- CACGGCAA — higher, 0.199
- GTCGGCAC — higher, 0.361
- CTCGGCAG — higher, 0.444
- CTCGGCCA — higher, 0.251
- ATCGGCAA — higher, 0.366
- ATCGGCAC — higher, 0.34
- TAACCGCA — higher, 0.154
- TAGCCCGA — higher, 0.245
- GTACGCCA — higher, -0.109
- GACCTGTA — higher, -0.0511
- AGACACTA — higher, 0.00615
- ATACTAAT — higher, -0.00279
- AGTTCACA — higher, -0.153
- ATATAGCA — lower, -0.202
- AACGTCGC — higher, -0.129
- CCTTGATA — lower, -0.351
- CAGAGCCG — higher, 0.237
- CCTAACAA — lower, -0.248
- TACCGAGA — higher, 0.431
- CACCGAGC — higher, 0.295
- AACCGAGA — higher, 0.407
- AACCGACA — higher, 0.286
- AACCGATA — higher, 0.227
- CACCGAGA — higher, 0.222
- GACCGAGA — higher, 0.339
- AACCGAGT — higher, 0.305
- AACCGAGC — higher, 0.418
- CCTTCAAG — higher, -0.097
- ATTTATGG — higher, -0.152
- CAACATCC — higher, 0.213
- ATGTGCAG — higher, -0.166
- ATGGATAC — higher, 0.0478
- ACGGATAC — higher, 0.407
- ACGGATAG — higher, 0.381
- ACGGATAT — higher, 0.407
- AAGGATAC — higher, -0.152
- ACGGATAA — higher, 0.416
- ATGGATAA — higher, 0.024
- ACGGATTA — higher, 0.145
- ACGGATCT — higher, 0.28
- ACCGGTTC — higher, 0.216
- CGAGCGCG — higher, 0.235
- AACCGATG — higher, 0.222
- GTCCGATA — higher, 0.22
- ACCCGATC — higher, 0.333
- ATCCGATC — higher, 0.428
- ACCCGATA — higher, 0.349
- ATCCGATG — higher, 0.437
- ACCCGATG — higher, 0.399
- CTCCGATA — higher, 0.275
- ATCCGATA — higher, 0.448
- AACCGATC — higher, 0.253
- CTCCGATC — higher, 0.229
- AGCCGATG — higher, 0.321
- GGCAGTGA — higher, 0.0105
- CCCATAGC — higher, -0.0731
- ACCATATA — higher, -0.114
- GGTCTAAC — higher, 0.0261
- ATCCTGCG — higher, -0.117
- CAATGCCA — lower, -0.241
- AAGCCTAA — higher, -0.0457
- CACTCTAA — higher, -0.151
- ATGGGCGC — higher, -0.158
- AGGGCTGC — higher, -0.134
- ATCTGACA — higher, -0.0757
- GCGAGGGA — higher, -0.129
- ACGAGGGA — higher, -0.0722
- ACGAGGGC — higher, -0.0578
- CAGAGGGC — higher, -0.151
- CCGAGGGA — higher, 0.386
- CCGAGGGC — higher, 0.431
- ATCTAACA — higher, -0.00015
- CTAGGCAG — higher, -0.169
- CGGCCCGA — higher, 0.444
- GGGCCCGA — higher, 0.278
- CGGGCCGA — higher, 0.435
- GGACCCCA — higher, -0.0727
- GGACCCGA — higher, 0.386
- AGGCCCGA — higher, 0.233
- CGGGCCGC — higher, 0.309
- CGACCCTA — higher, 0.0884
- GGACCCTA — higher, -0.144
- CGACCCGA — higher, 0.4
- CGACCCGC — higher, 0.173
- GGGGCCGA — higher, 0.174
- CAATCGGA — higher, 0.374
- CGAGGATA — higher, 0.0376
- ACATATAA — higher, -0.0928
- CCTCTTTA — higher, -0.157
- ACTATACG — higher, 0.00583
- ATGACGAC — higher, 0.0312
- ATACCGAG — higher, 0.377
- AAGCCATG — higher, -0.117
- AGTCTTCG — higher, -0.008
- CCGGCCAA — higher, 0.271
- CGGACCTC — higher, 0.124
- GCGCTGAC — higher, -0.0933
- AGACCCGA — higher, 0.419
- AGACCCGG — higher, 0.305
- AGACCCGC — higher, 0.174
- AAACTGTG — higher, -0.12
- AGAGGGAT — lower, -0.271
- ACGAGACG — higher, 0.0568
- CGGAGACG — higher, 0.235
- ACGAGAGC — higher, -0.151
- ACGAGACC — higher, -0.0429
- CCGAGAGC — higher, 0.388
- CCGAGACC — higher, 0.431
- CCGAGAGA — higher, 0.373
- CCGAGACA — higher, 0.372
- CCGAGACG — higher, 0.41
